Our source for the growth values is PubChem BioAssay (NCI).

What all share (test): NCI-60 one-dose screen, 48 h (100 = growth as untreated, 0 = no growth, -100 = all killed)
What all share (conditions): 10 µM unless noted

The test system of assay [1] is NCI-H23 lung.
The test system of assay [2] is NCI-H322M lung.
In assay [3] the test system is HOP-62 NSCLC.
The test system of assay [4] is NCI-H460 lung.
Assay [5] concerns HOP-92 NSCLC.
In assay [6] the test system is NCI-H522 lung.
Assay [7] has as its system A549/ATCC NSCLC.
In assay [8] the test system is 786-0 renal.
The subject of assay [9] is COLO 205 colon.
Assay [10] deals with DU-145 prostate.

Compounds without any hit were thinned out: in the full panel of roughly 83,000, 20% have a hit.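 Percent growth is the endpoint: 0 to 100 indicates growth inhibition (40 means 60% inhibition), 0 means no net growth, and negative values indicate cell death.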 A number with no mark means an inactive call. Calls of active or inactive are those of the source. How the source made its calls: active means growth percent below 10; inactive means the rest.

Take `CCCCCCc1cc2cc(-c3nc4ccccc4[nH]3)c(=Nc3ccccc3C)oc2cc1O`: the growth was 50.4% in assay [1]; 62.8% in assay [2]; 58% in [3]; 44.8% in [4]; 13.3% in assay [5]; 14.3% in assay [6]. The growth in assay [7] was 49.9%; in [8], 46.8%; in assay [9], -94.3% (active); in [10] it was 67.4%.

As to `CCCCC1COc2cccc3c2N1C=C/C3=C\C(=O)N(C)c1ccccc1` (stereo not given), the growth in [1] is 26.6%; in [2], 89.2%; in assay [3], 78.2%; in assay [4], 64%; in [5] it was 48.4%; in assay [6], 55.6%. The growth was 71.6% in assay [7], 79.3% in assay [8], 72.9% in assay [9] and 82.9% in assay [10].

Consider `COc1cccc2c1C=C1CCCCC3=Cc4c(OC)cccc4OC13O2`, for which the growth is 55.9% in [1]; 61.2% in [2]; 56.8% in assay [3]; 25.4% in assay [4]; 46.8% in assay [5]; 32.7% in [6]. For the same molecule, the growth in [7] was 45.8%; in assay [8] it was 41.7%; in assay [9], 30.6%; in assay [10] it was 63.5%.

Regarding `CCCCC1CCc2cccc3c(SCC(=O)N(C)c4ccc(Cl)cc4)cc[n+]1c23` (stereo not given), the growth in assay [1] was 98.9%; in [2] it was 110%; in assay [3] it was 107%; in [4] it was 109%; in assay [5] it was 127%; in assay [6] it was 97.5%. The growth is 106% in assay [7], 106% in [8], 108% in [9] and 108% in assay [10].

Take `COc1cc2nc(-c3cnc(N(C)C)nc3)nc(NC3CCN(Cc4ccccc4)CC3)c2cc1OC`: the growth in assay [1] was -33.8% (active); in assay [2], -85.7% (active); in [3] it was -70.4% (active); in assay [4] it was -71.1% (active); in [5], -76.8% (active); in assay [6], -64.2% (active). Further, the growth in assay [7] is -66.3% (active); in assay [8] it was -71% (active); in assay [9] it was -82.5% (active); in assay [10] it was -83.9% (active).

Consider `O=c1oc2ccc(F)cc2c(=O)n1-c1ccc(F)cc1F`, for which the growth is 11.4% in assay [1]; 36.7% in assay [2]; 30.5% in assay [3]; 14.7% in assay [4]; -29% (active) in assay [5]; -8.1% (active) in [6]. In addition, the growth in [7] is 15.2%; in [8] it was 73.1%; in assay [9], 93.9%; in assay [10] it was 28.3%.

Consider `O=NN(C(=O)NC1CCC(C(=O)O)CC1)C1CCC(C(=O)O)CC1` (stereo not given), for which the growth in [1] was 106%; in [2], 107%; in assay [3], 104%; in assay [4] it was 107%; in assay [5] it was 98.8%; in [6], 98.7%. Further, the growth in [7] was 106%; in assay [8], 107%; in assay [9], 115%; in assay [10], 112%.

With `O=C(N/N=C/c1ccccc1Cl)C(=O)Nc1cccc(C(F)(F)F)c1`, the growth in [1] is 105%; in assay [2] it was 108%; in assay [3], 106%; in assay [4], 99.4%; in [5], 92.2%; in assay [6], 105%. Moreover, the growth was 88.8% in assay [7], 103% in [8], 113% in assay [9] and 101% in assay [10].

Regarding `COC(=O)C1=C(C)NC(C)=C(C(=O)OC)C(N2C(=O)CCC2=O)C1` (stereo not given), the growth was 96.8% in assay [1]; 91.2% in [2]; 109% in assay [3]; 101% in [4]; 101% in [5]; 7.93% (active) in [6]. In addition, the growth was 77.6% in assay [7], 99.2% in [8], 114% in [9] and 90.1% in [10].

Regarding `Cc1ccc(Cn2c(N3CCC(C(=O)NCc4cccs4)CC3)nc3ccccc32)cc1`, the growth in assay [1] was 85.2%; in [2], 114%; in [3] it was 85%; in [4] it was 82.5%; in assay [5] it was 73.9%; in assay [6] it was 107%. The growth in [7] is 95%; in assay [8] it was 89.1%; in [9] it was 96.9%; in [10], 72.8%.

With `CC1=C(C(=O)OCC2CCN(C(=O)OC(C)(C)C)CC2)[C@@H](c2cccc(C#N)c2)C2=C(CC(C)(C)CC2=O)N1`, the growth in assay [1] is 53.3%; in assay [2] it was 57.1%; in [3], 65.8%; in assay [4], 8.58% (active); in assay [5] it was 79.9%; in assay [6], 29.6%. The growth in assay [7] is 35.5%; in assay [8] it was 41.5%; in assay [9], 38.6%; in assay [10], 38.5%.

Regarding `CN(C)c1ccc(/C=C/c2ccnc3c(O)cccc23)cc1`, the growth in assay [1] is 34.8%; in assay [2] it was 28.7%; in [3] it was 20.3%; in assay [4], 0.902% (active); in assay [5] it was 53.5%; in [6] it was -10.9% (active). Besides, the growth in assay [7] is 3.5% (active); in [8], -10.5% (active); in [9] it was 99.7%; in assay [10], 13.9%.

Consider `O=C(NC1CCCCC1)C(c1cccs1)N(CCc1ccccc1)C(=O)c1ccco1` (stereo not given), for which the growth is 86.1% in [1]; 96.5% in assay [2]; 90.6% in [3]; 103% in [4]; 75.5% in assay [5]; 65.2% in assay [6]. Besides, the growth in assay [7] is 92.2%; in assay [8], 91.1%; in assay [9], 96.1%; in assay [10], 103%.

Take `CCOC(=O)C1=CN(C)C=C(C(=O)OCC)C1c1cc(Br)c(OCC)c(OC)c1`: the growth is 65.9% in assay [1]; 98.6% in assay [2]; 55.6% in assay [3]; 34.5% in assay [4]; 2.87% (active) in [5]; 52.2% in [6]. Also, the growth in [7] is 66.1%; in assay [8], 59.9%; in [9] it was -59.7% (active); in assay [10] it was 84%.
